The values that follow come from PubChem BioAssay AID1347146 (National Center for Advancing Translational Sciences (NCATS), 2019).

Records with an inconclusive call do not appear. Entries that show only a call come without a potency. The source made the active and inactive calls. The call rests on the fitted dose curve; in most records, active means well fitted inhibition curve with a large enough effect; inconclusive means small, poorly fitted or top-dose-only effect; inactive means no such curve, though single readings can be large or run the other way.
Potency means the concentration at half of the fitted maximal effect.

The target of the assay is Nicotinamide N-methyltransferase (Homo sapiens) (UniProt P40261). The assay is described as follows: qHTS Assay for Inhibitors of N-terminal methyltransferase 1 (NTMT1): NNMT MTaseGlo counterscreen assay. Particulars: NNMT enzyme, MTase-Glo luminescence counterscreen; series mostly up to 57.1 µM. Summed up: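 Luminescent MTase-Glo read-out of SAH from nicotinamide methylation: 1 µM nicotinamide, 100 µM SAM, 125 nM NNMT, 30 min RT after ~15 min compound preincubation. Values normalized to no-enzyme/DMSO controls, Hill-fitted.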
Nicotinamide N-methyltransferase (Homo sapiens), sequence (P40261 whole entry, looked up): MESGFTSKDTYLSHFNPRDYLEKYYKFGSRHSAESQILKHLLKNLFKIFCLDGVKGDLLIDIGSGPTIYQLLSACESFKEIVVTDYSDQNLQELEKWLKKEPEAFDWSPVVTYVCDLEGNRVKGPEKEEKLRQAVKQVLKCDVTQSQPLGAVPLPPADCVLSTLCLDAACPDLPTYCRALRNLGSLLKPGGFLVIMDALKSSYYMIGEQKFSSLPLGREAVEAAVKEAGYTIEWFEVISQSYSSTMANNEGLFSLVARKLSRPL
In general terms: qHTS replaces the single test concentration by a dilution series.
Consider `O=C1NC(=O)C(=Cc2ccc(-c3ccc(F)cc3O)o2)S1`, for which the Potency entry was “inactive”. The result for `CN(C)CCCN1c2ccccc2Sc2ccccc21` reads “inactive”; that for `CN(C)CCCN1c2ccccc2Sc2ccc(Cl)cc21`, “inactive”. Take `O=c1c(O)c(-c2ccc(O)c(O)c2)oc2cc(O)cc(O)c12`: the Potency entry was “inactive”. For the compound `CCn1nc(C(=O)O)c(=O)c2cc3c(cc21)OCO3`, the Potency result is “inactive”.

With `COc1cc2c(NC3CCN(C(C)C)CC3)nc(N3CCC(F)(F)CC3)nc2cc1OCCCN1CCCCC1`, the Potency entry is “inactive”. The result for `Nc1ccnc2c1ncn2[C@@H]1O[C@H](CO)[C@@H](O)[C@H]1O` reads 14.1 µM (active). The result for `N[C@@H](Cc1c[nH]c2ccc(O)cc12)C(=O)O` reads “inactive”. As to `O=C1Cc2c([nH]c3ccc(Br)cc23)-c2ccccc2N1`, the Potency result was “inactive”. The entry for `O=C(Nc1ccc([N+](=O)[O-])cc1Cl)c1cc(Cl)ccc1O` is “inactive”; for `CN(C)CCCc1cc(C(=O)Nc2ccc(-c3ccncc3)cc2)ccc1O` it is “inactive”; for `CC1=C(\C=C/C(C)=C/C=C\C(C)=C\C(=O)O)C(C)(C)CCC1` it is “inactive”. The entry for `OCC1OC(n2cnc3c(NCc4ccco4)ncnc32)C(O)C1O` (configuration not stated) is “inactive”; for `N=C(N)c1ccc(OCCCCCOc2ccc(C(=N)N)cc2)cc1` (tested in a mixture with another compound) it is “inactive”; for `CCCCNc1ccc(C(=O)OCCN(C)C)cc1` it is “inactive”.

On to `CC[n+]1c(/C=C/C=C2/N(C)c3ccccc3C2(C)C)sc2ccccc21`, for which the Potency is 15.8 µM (active). The entry for `O=[N+]([O-])c1ccc(-c2nc(-c3ccc(F)cc3)c(-c3ccncc3)[nH]2)cc1` is “inactive”. The entry for `COc1cc2nc(N3CCOCC3)nc(NC(C)C)c2cc1OC` is “inactive”. The result for `COc1cccc(OC)c1OCCNCC1CSc2ccccc2O1` (configuration not stated) reads “inactive”. For `OCCN1CCN(CC/C=C2/c3ccccc3Sc3ccc(C(F)(F)F)cc32)CC1`, the Potency result is “inactive”. For `NCC(O)C1CCCCCCC1` (configuration not stated), the Potency result is “inactive”. The entry for `CCN(CC)CCNC(=O)c1c(C)[nH]c(/C=C2\C(=O)Nc3ccc(F)cc32)c1C` is “inactive”; for `C=CCN1CCc2c(cc(O)c(O)c2Br)[C@@H](c2ccccc2)C1` it is “inactive”; for `Oc1ccc(O)cc1` it is 39.8 µM (active). The entry for `CC(C)NCC(O)c1ccc(O)c(O)c1` (configuration not stated) is “inactive”. The entry for `CCCCCCCCCCCCCCCCCC(=O)OC(CC(=O)O)C[N+](C)(C)C` (configuration not stated) is “inactive”; for `O=C(/C=C/c1ccc(O)cc1)c1ccc(O)cc1O` it is “inactive”. `CN1Cc2sccc2C(c2ccc(O)c(O)c2)C1` (configuration not stated): the Potency entry was “inactive”. Consider `CC#C[C@]1(O)CC[C@H]2[C@@H]3CCC4=CC(=O)CCC4=C3[C@@H](c3ccc(N(C)C)cc3)C[C@@]21C`, for which the Potency result is “inactive”.

In the case of `CN(C)[C@@H]1C(=O)C(C(N)=O)=C(O)[C@@]2(O)C(=O)C3=C(O)c4c(O)ccc(Cl)c4[C@@H](O)[C@H]3C[C@@H]12`, the Potency entry was “inactive”.

`[N-]=[N+]=Nc1nc2c(N)ncnc2n1C1OC(CO)C(O)C1O` (configuration not stated): the Potency result is “inactive”. For the compound `CCN1CCC[C@H]1CNC(=O)c1cc(S(N)(=O)=O)ccc1OC`, the Potency result was “inactive”. The entry for `N#CC(C#N)=C(N)/C(C#N)=C/c1ccc(O)cc1` is “inactive”; for `Nc1ncnc2c1ncn2[C@@H]1O[C@H](CO)[C@@H](O)[C@H]1O` it is “inactive”; for `OC[C@H]1O[C@@H](n2cnc3cncnc32)[C@H](O)[C@@H]1O` it is 11.2 µM (active). The entry for `CC(=O)c1ccc2c(c1)N(CCCN(C)C)c1ccccc1S2` is “inactive”. The entry for `N.N.N.N.N.N.N.N.N.N.N.N.N.N.O.O.[Ru+4].[Ru+5].[Ru+5]` is “inactive”.
